{
  "source": "the supplement of paper PMC10933113",
  "note": "± gives the uncertainty stated by the source.",
  "data": [
    {"test_system": "THP-1", "experiment": "CD86 surface expression induction over DMSO control (% over DMSO); higher = stronger dendritic cell activation", "details": "exposure time: 24 h", "experimental": "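hCLAT-like CD54 and CD86 surface expression on THP1 cells after 24 h exposure at a single concentration (highest non-cytotoxic concentration, or 100-200 µM if not cytotoxic). Flow cytometry (iQue) was run on 5,000 live cells.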", "values": [
      {"smiles": "Cc1c2ccccc2c(C)c2c1ccc1ccccc12", "note": "[7,12-Dimethylbenzanthracene] (10 µM)", "CD86 surface expression induction": "47.5 ± 61"},
      {"smiles": "CC(C)CC(NC(=O)OCC1c2ccccc2-c2ccccc21)C(=O)O", "note": "(stereo in doubt) [N-(9-Fluorenylmethoxycarbonyl)-L-leucine] (100 µM)", "CD86 surface expression induction": "-11.4 ± 2.7"},
      {"smiles": "CCc1oc2ccccc2c1C(=O)c1cc(I)c(O)c(I)c1", "note": "[Benziodarone] (100 µM)", "CD86 surface expression induction": "7.99 ± 3.4"},
      {"smiles": "c1ccc(-c2ccccn2)nc1", "note": "[2,2'-Dipyridyl] (200 µM)", "CD86 surface expression induction": "0.3 ± 28"}
    ]}
  ]
}
